Screening results: PubChem BioAssay, National Center for Advancing Translational Sciences (NCATS)
This is a sample that favours compounds with a hit; in the whole collection about 19% have one here.
TDP1 cell noCPT – qHTS for Inhibitors of human tyrosyl-DNA phosphodiesterase 1 (TDP1): qHTS in cells in absence of CPT. DT40 Tdp1-/- hTDP1 cells, no CPT, ATP luminescence, 48 h. Potency, µM (series often up to 46.2 µM), inactives show at the top dose activity change, negative = growth inhibition, most hits filed as inhibitors. hit rate 15% among 420,000; further: potency means the concentration at half of the fitted maximal effect; on the % scale 0 is the no-effect control and ±100 the full control effect; nearly all actives have a fitted effect of over 55% in size
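Seeded 400 DT40-hTDP1 cells/well (vehicle DMSO, no 20 nM CPT); pinned compounds; ≥48 hr at 37 °C; CellTiter-Glo luminescence as viability measure.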
TGFb SMAD3 inh – TGF-b pathway inhibition. HepG2 CAGA-GFP TGF-b/SMAD3 reporter, GFP fluorescence, 18 h; TGF-beta stimulated, 500 pg/mL final. Potency, µM (highest dose often 46.1 µM), for the others: at the highest dose activity, negative = inhibition, actives largely listed as inhibitors. AID 588855. hit rate 1.2% among 410,000; further: potency means the concentration at half of the fitted maximal effect; on the % scale 0 is the no-effect control and ±100 the full control effect; nearly all actives have a fitted effect of over 65% in size
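GFP signal (ex488/em500-530) from TGF-beta-stimulated HEPG2 CAGA-GFP cells, 500 pg/mL final, 18 h at 37 degrees C in DMEM plus 1% FBS, normalized to unstimulated and DMSO-stimulated controls.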
S-ASM inh – human S-ASM enzyme inhibition | P17405 | placental ASM, HMU-PC fluorogenic substrate, 60 min | Potency, µM (top dose mostly 57.5 µM), for the others: top-dose activity change, negative = inhibition, usual class: inhibitors | hit rate 0.006% among 340,000 | AID 504937; further: potency means the concentration at half of the fitted maximal effect
Target sequence (P17405 47-631 limits assumed): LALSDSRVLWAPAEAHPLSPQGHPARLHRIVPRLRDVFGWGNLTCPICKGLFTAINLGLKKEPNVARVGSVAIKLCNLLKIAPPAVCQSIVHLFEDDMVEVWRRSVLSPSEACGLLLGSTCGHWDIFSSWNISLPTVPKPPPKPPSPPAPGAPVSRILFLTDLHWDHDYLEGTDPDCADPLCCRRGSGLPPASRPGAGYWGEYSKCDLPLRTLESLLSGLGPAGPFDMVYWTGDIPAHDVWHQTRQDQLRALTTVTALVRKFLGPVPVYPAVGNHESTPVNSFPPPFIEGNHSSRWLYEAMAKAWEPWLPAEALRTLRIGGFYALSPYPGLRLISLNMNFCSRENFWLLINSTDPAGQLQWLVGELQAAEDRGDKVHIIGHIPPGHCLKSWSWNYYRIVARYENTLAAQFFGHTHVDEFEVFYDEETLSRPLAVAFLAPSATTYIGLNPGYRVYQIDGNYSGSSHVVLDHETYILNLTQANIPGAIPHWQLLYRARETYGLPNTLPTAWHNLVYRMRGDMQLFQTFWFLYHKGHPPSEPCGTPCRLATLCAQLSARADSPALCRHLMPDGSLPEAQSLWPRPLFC
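qHTS format. ASM enzyme prepared from human placenta hydrolyses the fluorogenic substrate HMU-PC0 (9 uM final) over 60 min at 37 °C after a 10 min compound preincubation.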
IL1B secr inh – inflammasome signaling inhibition, IL-1 beta readout. hit rate 4.7% among 360,000. activity change, % at 57.5 µM. THP-1 LPS/ATP IL-1B secretion, AlphaLISA, 16 h; active compounds read low. AID 743279; in the data active means activity change below about -50%; inconclusive means mostly about -30% to -49%; further: on the % scale 0 is the no-effect control and ±100 the full control effect
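THP-1 cells pretreated 1 hr with compounds (up to 57.5 uM final), then stimulated with LPS (250 ng/mL final) plus ATP (1.25 mM final); secreted IL-1B measured by AlphaLISA after 16 hr, decreased signal indicating inhibition.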
HepG2 viability – HepG2 cytotoxicity, counter-screen for TGF-b inhibitors; HepG2 CAGA-GFP viability, ATP luminescence, 18 h; Potency, µM (doses to about 46.1 µM), without a hit: at the top dose activity change, negative = cytotoxicity, most hits filed as cytotoxic; hit rate 0.76% among 410,000; further: potency means the concentration at half of the fitted maximal effect
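HepG2 CAGA-GFP cells (1000/well, DMEM with 1% FBS) received compound, then TGF-beta at 500 pg/mL final, and were incubated 18 hours at 37 degrees C. Viability was read by CellTiter-Glo luminescence. Media-only wells were set as complete cell-killing and DMSO as no toxicity.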
TDP1 cell CPT – DT40-hTDP1 cell growth loss with CPT | Potency, µM (top dose mostly 46.2 µM), inactives show top-dose activity change, negative = growth inhibition, usual class: inhibitors | AID 686979 | hit rate 12% among 420,000 | chicken DT40 Tdp1-/-;hTDP1 cells + 20 nM CPT, ATP luminescence, 48 h; further: potency means the concentration at half of the fitted maximal effect; on the % scale 0 is the no-effect control and ±100 the full control effect; nearly all actives have a fitted effect of over 55% in size
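Chicken DT40 Tdp1-/- cells stably complemented with human TDP1 were seeded at 400 cells/well in medium containing 20 nM camptothecin, exposed to pin-transferred compounds, and grown at 37 °C for at least 48 hr. Viability was read as ATP luminescence.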
* hit, by the source's call; ? = inconclusive; / = not tested or not shown. Unless noted, the call rests on the fitted dose curve; in most records, active means well fitted curve in the direction sought with a large enough effect; inconclusive means small, poorly fitted or top-dose-only effect, or another doubt; inactive means no such curve, though single readings can be large; an effect the other way counts as inactive or inconclusive.

SMILES	TDP1 cell noCPT	TGFb SMAD3 inh	S-ASM inh	IL1B secr inh	HepG2 viability	TDP1 cell CPT
CC(=O)c1ccc(N2CCN(c3ncnc4onc(C)c34)CC2)cc1	5.8µM*	1.7%	/	/	-6.9%	4.11µM*
CCOC1=C2[C@@H](CN(S(=O)(=O)c3ccc(C)cc3)[C@H]2c2ccccc2F)[C@H]2C(=O)N(CC)C(=O)[C@H]2C1	?	-21.4%	/	35.7	-17.4%	?
Cc1ccc(C(=O)N/N=C\c2ccc([N+](=O)[O-])s2)cn1	11.6µM*	-23.8%	2.8%	-5.1	-6.8%	10.3µM*
COC(=O)C(=O)/C=C(\O)c1c(C)cc(C)cc1C	3.3%	-4.8%	-0.4%	2.4	-20.4%	6.7%
Clc1ccc2oc(-c3ccccc3)cc(=NCCCN3CCOCC3)c2c1	?	?	-0.9%	-91.4*	-40.4%	?
Cc1ccc(-n2c(=O)c3c4c(sc3n(Cc3ccccc3F)c2=O)CCC4)cc1C	-3.2%	-4.1%	/	/	-6.3%	-17.7%
COc1ccc(CNC(=O)c2ccc(N(C)S(=O)(=O)c3ccc(C)cc3)cc2)cc1	?	?	-0.8%	-0.8	-30.9%	?
CCc1ccccc1NC(=O)Nc1nnc(N(C)Cc2ccccc2)s1	?	12.6µM*	/	/	-12.7%	?
Cc1ccc(-n2nc3c(=O)n(CC(=O)NC(C)CCc4ccccc4)nc(C)c3c2C)cc1 (configuration not stated)	23.1µM*	?	-0.9%	19.1	-19.6%	?
COc1cccc(N=Nc2ccc(O)c3ncccc23)c1	2.59µM*	?	-7.2%	14.1	-8.6%	2.59µM*
CC(C)c1nnc(NC(=O)c2ccc(N3C(=O)CCC3=O)cc2)s1	6.9%	14.7%	3.9%	9.0	-0.6%	3.7%
O=C1CC(N2CCC(O)(c3ccc(Br)cc3)CC2)C(=O)N1c1ccc(Cl)cc1 (configuration not stated)	25.9µM*	-24.6%	-4.8%	0.0	-3.0%	?
Cc1cccc(OCCCn2c(CCNC(=O)C(C)C)nc3ccccc32)c1	16.4µM*	?	-2.3%	-5.6	-36.8%	?
COc1cc2cc(CNc3ccc(C)cc3)c(=O)n(CC(=O)Nc3ccc(F)cc3F)c2cc1OC	16.4µM*	-24.2%	/	/	-1.8%	?
Cc1cccc(Cn2c(=O)n(Cc3ccccc3)c(=O)c3sc4ccccc4c32)c1	23.1µM*	-15.7%	/	/	18.4%	?
Cc1cc(C)c(S(=O)(=O)NCc2ccccn2)c(C)c1	-2.3%	8.5%	0.5%	26.0	-4.5%	6.7%
O=C(NCc1ccco1)/C(=C\c1ccc(F)cc1)NC(=O)c1ccco1	-2.5%	-22.5%	-0.2%	2.8	-10.0%	32.9%
Cc1ccc(C)c(N2CCN(C(=O)c3ccc(-c4nc(COc5ccccc5)c(C)o4)cc3)CC2)c1	14.6µM*	0.8%	/	/	-23.9%	23.1µM*
COc1cc(/C=C/c2ccc3cccc(O)c3n2)cc(Br)c1OC	18.4µM*	-18.2%	-1.3%	?	4.6%	11.6µM*
Cc1cnc(C=O)c2cccc([N+](=O)[O-])c12	3.66µM*	-14.1%	/	?	-25.5%	5.8µM*
O=[N+]([O-])c1cccc(S(=O)(=O)N2CCN(c3ccccn3)CC2)c1	?	6.3%	-6.3%	-2.5	-81.0%	1.3%
Cc1nc2c(C)cccc2cc1C(=O)N/N=C/c1ccc(N(C)C)cc1	11.6µM*	3.6%	-17.1%	27.7	-15.5%	5.8µM*
COc1cccc(OCCCCn2c(-c3ccc(Cl)cc3)nc3ccccc3c2=O)c1	-5.9%	-9.4%	/	/	-22.8%	-13.4%
CCOc1ccccc1C(=O)Nn1c(C2CCC2)nc2ccccc2c1=O	23.1µM*	-25.9%	-1.2%	15.9	-21.4%	9.2µM*
Cc1ccc(NC(=O)CCCCCCCCCCC2COCCO2)c(C)c1 (configuration not stated)	18.4µM*	-6.8%	1.2%	1.2	-1.5%	20.6µM*
SMILES	TDP1 cell noCPT	TGFb SMAD3 inh	S-ASM inh	IL1B secr inh	HepG2 viability	TDP1 cell CPT
COc1cc(OC)cc(C(=O)Nc2cc(-c3nc4cccnc4s3)ccc2C)c1	10.3µM*	-0.8%	/	/	-30.4%	?
O=C(O)Cc1ccc(NC(=O)c2ccc(NC(=O)C3CC3)cc2)cc1	-6.3%	10.0%	-3.2%	-3.9	-18.5%	-39.1%
CCC(C)C(=O)N1c2ccccc2C(=C2SC(C(=O)OC)=C(C(=O)OC)S2)C(=S)C1(C)C (configuration not stated)	12.6µM*	?	-15.9%	-59.1*	-23.9%	11.2µM*
CCOC(=O)c1cc(-c2ccccc2)n(CCC(=O)Nc2ccc(Cl)c(C(F)(F)F)c2)c1C	4.61µM*	3.55µM*	/	/	11.2µM*	3.66µM*
COc1cccc(N2CCN(CC(=O)C34CC5CC(CC(C5)C3)C4)CC2)c1	-15.7%	0.0%	1.4%	0.0	-3.6%	2.6%
COc1ccc(CCNC(=O)C2CCC(=O)N(C3CCCCCC3)C2)cc1 (configuration not stated)	11.1%	1.5%	-2.9%	-2.9	-29.5%	-2.6%
O=C(/C=C/c1ccc[nH]1)c1ccc(F)cc1	-10.3%	-5.4%	46.2%	-1.5	-14.7%	-28.2%
COc1ccc(/C=C2\SC(=O)N(CCNC(=O)Cn3[nH]c(=O)c4ccccc4c3=O)C2=O)cc1	?	-5.7%	3.3%	21.2	-10.0%	-7.4%
CCc1ccc(Nc2nnc(SCC(=O)N(C)CC(=O)Nc3ccccc3CC)s2)cc1	14.6µM*	-25.1%	-3.1%	-19.2	-30.5%	18.4µM*
O=S(=O)(c1ccc(Br)s1)N1CCN(CCOc2ccccc2)CC1	?	?	3.0%	?	-22.1%	20.6µM*
COc1cccc(CN2CCCC(c3nc(-c4ccncc4)ncc3-c3ccccc3)C2)c1O (configuration not stated)	16.4µM*	/	/	/	/	?
CCOC(=O)c1ccc(-n2c(CN3CCOCC3)nc3ccc([N+](=O)[O-])cc3c2=O)cc1	-3.8%	1.2%	1.1%	45.4	6.1%	-10.0%
